Bioassay records as filed in PubChem.
Hits are enriched below; roughly 10% of the tested compounds scored in any of these assays.
VDR inhibitor – blocks the human vitamin D receptor; P11473; VDR-SRC2-3 peptide fluorescence polarization, 2 h; Potency, µM, for the others: max response, negative = inhibition, usual class: inhibitors; 0.93% of 400,000 active; AID 504847; also: potency is read from the fitted curve at half-maximal effect
Target sequence (P11473 whole entry, looked up): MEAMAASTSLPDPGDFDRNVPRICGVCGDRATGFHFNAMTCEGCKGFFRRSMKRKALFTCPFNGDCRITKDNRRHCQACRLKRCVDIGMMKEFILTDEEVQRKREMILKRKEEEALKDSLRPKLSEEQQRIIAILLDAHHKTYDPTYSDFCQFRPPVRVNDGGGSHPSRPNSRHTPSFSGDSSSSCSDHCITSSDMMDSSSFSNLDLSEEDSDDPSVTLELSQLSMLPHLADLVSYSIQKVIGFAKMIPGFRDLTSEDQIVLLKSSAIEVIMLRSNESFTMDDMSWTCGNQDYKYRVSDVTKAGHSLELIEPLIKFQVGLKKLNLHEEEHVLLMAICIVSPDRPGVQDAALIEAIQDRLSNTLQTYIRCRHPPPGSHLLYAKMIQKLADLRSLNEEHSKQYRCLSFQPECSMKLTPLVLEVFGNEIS
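Measured by FP: displacement of SRC2-3 coactivator peptide from VDR by library compounds, following a two-hour ambient incubation.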
MmCpn inh – blocks the Methanococcus maripaludis chaperonin Mm-Cpn | Potency, µM (doses to about 76.9 µM), for inactives: at the highest dose activity, negative = inhibition, hits mostly inhibitors | 0.031% of 330,000 active | purified Mm-Cpn ATPase, ADP Transcreener TR-FRET; also: potency is read from the fitted curve at half-maximal effect; nearly all actives have a fitted effect of over 80% in size
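Quantitative HTS used 25 nM Mm-CPN and 10 uM ATP in magnesium/KCl Tris buffer, pH 7.4, with 1 mM DTT. Hydrolysis ran 30 min at 37°C; ADP was read by HTRF.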
Sfp inh – Sfp phosphopantetheinyl transferase inhibition; 3.5% of 310,000 active; Biochemical Sfp PPTase activity, qHTS; Potency, µM, without a hit: largest response in the series, negative = inhibition, most hits filed as inhibitors; Q9F4F7;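 also: the enzyme is Sfp with the accession as filed and its product quenches rhodamine fluorescence; potency is read from the fitted curve at half-maximal effect; 0% = enzyme reaction without inhibitor and -100% = no enzyme wells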
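Reaction rates are the 30-min fluorescence difference (ex 525, em 598 nm) in wells containing 15 nM Sfp, 5 uM rhodamine-CoA and 12.5 uM BHQ-2-YbbR at pH 7.6 with 10 mM MgCl2.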
PLK1 PBD block – inhibitors of human PLK1 polo-box domain binding; P53350; Plk1 PBD binding of FITC phosphopeptide, fluorescence polarization; Potency, µM, for inactives: max response, negative = inhibition, most hits filed as inhibitors; 2.8% of 360,000 active; also: potency is read from the fitted curve at half-maximal effect; series mostly up to about 57 µM; nearly all actives have a fitted effect of over 65% in size
CCT chaperon mod – modulators of cytosolic chaperonin (CCT/TRiC) activity; purified chaperonin ATPase assay, HTRF ADP detection, 30 min; activity change, % (no concentration beside the values), hits read low; 0.3% of 360,000 active; AID 651819; in the data active = activity change below about -30%
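Nucleotide hydrolysis assay: TRiC at 20–40 nM final (set by batch activity) with 10 uM ATP, 30 min at 37 °C, in presence of 76 uM compound. Detection by competitive ADP HTRF, 30 min ambient.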
G9a inh – inhibitors of human histone lysine methyltransferase G9a; G9a H3K9 monomethylation, AlphaScreen, 2 h; Potency, µM (top dose mostly 102 µM), for the others: at the top dose activity, negative = inhibition, actives largely listed as inhibitors; 8.8% of 350,000 active; also: potency is read from the fitted curve at half-maximal effect; nearly all actives have a fitted effect of over 75% in size
Target sequence (Q96KQ7 913-1193 limits assumed): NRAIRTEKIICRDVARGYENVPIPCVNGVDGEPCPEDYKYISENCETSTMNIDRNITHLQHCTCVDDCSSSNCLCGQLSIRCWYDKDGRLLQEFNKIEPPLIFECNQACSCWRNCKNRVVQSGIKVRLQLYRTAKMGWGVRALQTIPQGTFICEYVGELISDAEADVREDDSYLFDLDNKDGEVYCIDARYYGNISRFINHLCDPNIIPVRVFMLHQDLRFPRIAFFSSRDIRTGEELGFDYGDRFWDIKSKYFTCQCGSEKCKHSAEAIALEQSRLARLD
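G9a (20 nM) was preincubated 15 min with compound, then reacted 2 h at room temperature with 500 nM biotin-H3K9 peptide and 20 µM SAM. Monomethyl-H3K9 detected by AlphaScreen using anti-H3K9me1 antibody.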
Active calls of the source: *; ? = inconclusive; . = not tested or not shown; [ ] = another dose, or the depositor's remark. Unless noted, calls follow the shape of the dose curve; as a rule, active = well fitted curve in the direction sought with a large enough effect; inconclusive = small, poorly fitted or top-dose-only effect, or another doubt; inactive = no such curve, though single readings can be large; an effect the other way counts as inactive or inconclusive. Unless noted, % is scaled to controls: 0 for no effect and ±100 for the full control effect.

SMILES	VDR inhibitor	MmCpn inh	Sfp inh	PLK1 PBD block	CCT chaperon mod	G9a inh
Cc1ccc(NC(=O)CN2C(=O)/C(=C3\SC(=S)N(C4CCS(=O)(=O)C4)C3=O)c3ccccc32)cc1 (stereo unspecified)	-4%	-1%	-3%	-11%	-3	50µM*
Cc1ccccc1OCCCC(=O)Nc1ccc(N2CCOCC2)cc1	-7%	-1%	-5%	-11%	-1	45µM*
CN1CN(C)c2cccc3cccc1c23	10%	-10%	-1%	-9%	-2	1.4µM*
O=C(CSc1nnc(-c2ccc(O)cc2)o1)NNC(=O)c1ccncc1	-12%	-25%	-9%	-5%	1	18µM*
O=C(Nc1nc(-c2cccs2)cs1)c1ccc(S(=O)(=O)N2CCCCC2)cc1	-16%	45µM*	6%	-4%	-1	?
COC(=O)c1ccccc1-c1ccc(/C=C2\C(=O)N(c3ccccc3)N=C2c2ccccc2)o1	4%	-1%	-1%	?	-1	7.1µM*
COc1cccc(Nc2ncc3ncc(=O)n(CCc4ccccc4)c3n2)c1	10%	.	-6%	.	.	-15%[0.501 µM]
O=C1c2cccc3c(O)ccc(c23)C(=O)N1Cc1ccco1	?	-13%	7.1µM*	4.7µM*	-4	40µM*
CCNC(=S)NS(=O)(=O)c1ccccc1	4%	1%	79µM*	?	-1	28µM*
CC(=O)OC[C@H]1O[C@@H](ON=C(C)C)[C@H](OC(C)=O)[C@@H](OC(C)=O)[C@H]1OC(C)=O	.	.	7%	.	.	.
CCc1ccc2nc3c(c(C(=O)O)c2c1)CCC3	-12%	1%	-2%	-16%	1	50µM*
CCn1c(=NC(=O)c2ccc3c(c2)OCCO3)sc2c(C)ccc(OC)c21	8%	.	.	.	.	16%[59 µM]
Nc1cc(S(=O)(=O)Nc2cc(Cl)ccc2Cl)ccc1N1CCOCC1	35µM*	0%	11µM*	1.9µM*	-5	11µM*
N#Cc1ccc2c(c1)C[C@]1(CCCCN3C(=O)c4ccccc4C3=O)Oc3cc(-c4ccccc4)oc(=O)c3[C@H]2O1	.	-4%[15.4 µM]	7%	.	.	3%[2.33 µM]
CN(C)c1ccc(CNc2nc(-c3ccco3)nn2S(C)(=O)=O)cc1	12%	.	.	.	.	?
Cc1ccc([N+](=O)[O-])cc1NC(=O)CN(C)CCOc1ccccc1	12%	-4%	-17%	2%	1	3.2µM*
Cc1ccc(NC(=O)N2CCN(C)c3ncccc32)cc1C	-1%	.	.	.	.	-6%[59 µM]
CCn1c(=O)n(CC)c2cc(N3CCCC3)c(NC(=O)c3ccccc3OC)cc21	4%	0%	-19%	-1%	0	35µM*
CCN(CC)CCCNC(=O)Cc1ccc(NC(=O)N2CCCCc3ccccc32)cc1	-1%	.	.	.	.	0%[59 µM]
COc1ccc(CCNC(=S)Nc2ccc(OC)cc2)cc1	-23%	2%	13%	21µM*	1	13%[59 µM]
C=C(C)CN1CCN(c2ccc(N3C(=O)CCCC3=O)cc2[N+](=O)[O-])CC1	3%	-1%	11%	3%	-1	-23%
Cc1[nH]c(C)c(S(=O)(=O)Nc2cccc(Cl)c2C)c1C(=O)N1CCCCC1	?	-1%	17%	30µM*	-1	29%
Cc1ccc(-c2nsc(SCC(=O)NCC3CCCO3)n2)cc1 (stereo unspecified)	4%	1%	20%	-5%	2	-32%
COc1ccc(S(=O)(=O)NC(C)C(=O)Nc2ccccc2C(F)(F)F)cc1 (stereo unspecified)	3%	0%	-6%	-17%	-4	11µM*
COc1ccc(OC)c(-n2c(-c3cnccn3)n[nH]c2=S)c1	5%	-4%	-20%	1%	3	10µM*
SMILES	VDR inhibitor	MmCpn inh	Sfp inh	PLK1 PBD block	CCT chaperon mod	G9a inh
CCc1ccc(-n2nc(CO)c(C(=O)NC(C)c3ccc(Cl)cc3)n2)cc1 (stereo unspecified)	3%	.	.	.	.	8%[59 µM]
O=C1C2CCCN2C(c2ccc(Cl)cc2)N1c1nccs1 (stereo unspecified)	6%	0%	1%	?	0	16µM*
O=C(Nc1ccccc1C(F)(F)F)c1ccsc1	4%	0%	1%	5%	1	47%
Cc1ccc(Cl)cc1NC(=O)C1CCN(C(=O)c2cnn(-c3ccccc3)c2-n2cccc2)CC1	14%	.	.	.	.	18%[59 µM]
CCC(C)Nc1nc(-c2c[nH]c3ccccc23)cs1 (stereo unspecified)	?	-5%	?	-22%	0	11µM*
CC1CCc2c(sc3ncnc(SCC(=O)N(C)C4CCS(=O)(=O)C4)c23)C1 (stereo unspecified)	-6%	-2%	.	27µM*	-1	.
COc1ccc(-n2c(C)cc(/C=C3\SC(=S)N(Cc4ccco4)C3=O)c2C)cc1	-1%	-3%	-4%	-16%	0	25µM*
O=C(OCCN1C(=O)c2cccc3c(N4CCOCC4)ccc(c23)C1=O)c1ccccc1Cl	8%	-15%	5%	?	-24	205%[59 µM]
COc1ccc(N(C(C)=O)S(=O)(=O)c2cc(OC)ccc2OC)cc1	-3%	-4%	15%	-3%	-3	-7%[12.7 µM]
CC(=O)NC(CC(=O)Nc1cccc(S(=O)(=O)N2CCOCC2)c1)c1ccccc1 (stereo unspecified)	-6%	1%	.	-7%	1	6%
CCC(=O)Nc1ccccc1-c1nc2ccccc2n(CC(=O)c2ccc(Br)cc2)c1=O	0%	.	.	.	.	-11%[59 µM]
CCCCn1c(=NC(=O)C(C)(C)Oc2ccc(Cl)cc2)c(C(=O)OCC)cc2c(=O)n3ccccc3nc21	1%	.	.	.	.	3%[59 µM]
Cc1noc(C)c1COC(=O)CCCc1c[nH]c2ccccc12	4%	0%	50µM*	-11%	-12	-34%[59 µM]
CCOCCc1nn2c(=O)cc(COC(=O)c3ccccc3NC(=O)CC(C)C)nc2s1	8%	.	.	.	.	12%[12.7 µM]
Cc1ccc(NC(=O)c2ccc(CN3CC(=O)N4CCCCC4C3=O)cc2)cc1 (stereo unspecified)	28%	.	.	.	.	-22%[59 µM]
CCC(=O)N1N=C(c2ccc(C)o2)CC1c1ccc(OC)cc1 (stereo unspecified)	13%	-6%	-17%	0%	-2	?
COc1ccc(-n2ccnc(NCc3ccccc3OC)c2=O)cc1	19%	.	.	.	.	-36%[59 µM]
COc1ccc(NC(=O)CCc2nnc3ccc(N4CCC(C)CC4)nn23)cc1	-1%	-1%	11%	2%	-1	11%
COC(=O)NC1C=CCCC1C(C)=O (stereo unspecified)	2%	.	-7%	.	.	.
CCOc1ccc(NC(=O)CSc2nc3ccsc3c(=O)n2CCC(C)C)cc1	-3%	.	.	.	.	27%[59 µM]
CCOCCCNC(=O)C(NC(=O)c1ccccc1O)c1ccc(C)cc1 (stereo unspecified)	8%	3%	9%	-10%	-2	5.6µM*
Cc1ccc2c(c1)c1c3n2CCN[C@H]3CCC1	3%	.	-5%	.	.	?
Cc1ccc(Cl)cc1N1CCN(CCCNc2ncnc3onc(-c4ccc(F)cc4)c23)CC1	10%	.	.	.	.	?
